Luc counter – Counterscreen for Luciferase (Kinase-Glo TM) Inhibition | Luciferin 4-monooxygenase (Photuris pensylvanica), Q27757 | Kinase-Glo luciferase, ATP luminescence, 8 min | Potency, µM (series often up to 38.3 µM), for the others: top-dose activity change, negative = inhibition, actives largely listed as inhibitors | actives 0.28% (n = 200,000); further: on the % scale 0 is the no-effect control and ±100 the full control effect; nearly all actives have a fitted effect of over 60% in size
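Compound is pinned into ATP-containing buffer (10 uM ATP, imidazole pH 7.2, 7 mM MgCl2). Kinase-Glo luciferase reagent is then added. Light output is recorded following an 8-min room-temperature incubation.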
FLuc modulator – qHTS profiling assay for firefly luciferase inhibitor/activator using purifed enzyme and Km concentrations of substrates (counterscreen for miR-21 project); Luciferin 4-monooxygenase (Photinus pyralis), P08659; purified FLuc, Km substrates, luminescence inhibition; Potency, µM (series often up to 57.5 µM), for inactives: top-dose activity change, negative = inhibition, actives largely listed as inhibitors; actives 6.9% (n = 360,000);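 further: plate controls were vehicle for no effect and reference inhibitor for full effect; nearly all actives have a fitted effect of over 55% in size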
Target sequence (P08659 whole entry, looked up): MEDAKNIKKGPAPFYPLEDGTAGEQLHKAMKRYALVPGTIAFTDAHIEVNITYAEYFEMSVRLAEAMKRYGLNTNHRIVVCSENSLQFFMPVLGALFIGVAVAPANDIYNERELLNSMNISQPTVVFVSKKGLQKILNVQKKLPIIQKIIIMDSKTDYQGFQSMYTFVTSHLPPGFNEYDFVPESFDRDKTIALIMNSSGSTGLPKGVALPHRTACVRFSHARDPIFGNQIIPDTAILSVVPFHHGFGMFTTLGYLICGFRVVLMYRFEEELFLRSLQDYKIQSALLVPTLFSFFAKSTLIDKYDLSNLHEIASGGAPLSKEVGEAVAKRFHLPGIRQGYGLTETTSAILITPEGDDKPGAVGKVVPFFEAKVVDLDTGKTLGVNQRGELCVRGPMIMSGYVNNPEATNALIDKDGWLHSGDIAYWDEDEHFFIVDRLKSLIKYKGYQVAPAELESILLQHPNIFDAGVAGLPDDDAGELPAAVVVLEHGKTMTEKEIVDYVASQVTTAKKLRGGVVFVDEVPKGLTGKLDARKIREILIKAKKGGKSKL
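Purified P. pyralis luciferase (10nM final) with 10uM D-luciferin and 10uM ATP (Km levels) in 50mM Tris acetate pH 7.5, 10mM Mg acetate, 0.01% Tween-20, 0.05% BSA; qHTS 6-point titration, ~60 µM downward; luminescence read.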
Rab9 prom act – qHTS Assay for Rab9 Promoter Activators; actives 2.8% (n = 320,000); AID 485297, 2010; Potency, µM (top dose mostly 9.22 µM), for inactives: top-dose activation, negative = inhibition, usual class: activators; Huh7 Rab9 promoter-luciferase reporter, luminescence, 24 h; further: % of control where 0% means no effect; nearly all actives have a fitted effect of over 60% in size
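Stable Rab9-luc Huh7, 1500 cells/well, 2 h settle; cmpd in DMSO, 24 h, 37 °C/5% CO2; luciferase reagent 10 min RT; luminescence.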
ELG1 genotox – qHTS screen for small molecules that induce genotoxicity in human embryonic kidney (HEK293T) cells expressing luciferase-tagged ELG1. HEK293T ELG1-luciferase reporter, luminescence, 16 h. Potency, µM (top dose mostly 46 µM), for inactives: at the highest dose activity change, positive = activation, hits mostly activators. actives 1.3% (n = 330,000); further: % of control where 0% means no effect; nearly all actives have a fitted effect of over 60% in size
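DMSO vehicle served as control against compound-treated ELG1-luciferase HEK293T cells; exposure lasted 16 hr at 37 °C and 5% CO2, followed by ONE-Glo luminescence detection after 30 min.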
SMN2 splice enh – qHTS Assay for Enhancers of SMN2 Splice Variant Expression; HEK293 SMN2-luciferase splicing reporter, luminescence, 30-36 h; Potency, µM (doses to about 46.1 µM), inactives show at the top dose activity change, positive = activation, most hits filed as activators; actives 2.8% (n = 210,000); further: % of control where 0% means no effect; nearly all actives have a fitted effect of over 55% in size
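HEK293 cells carry an SMN2 minigene-luciferase reporter in which exon 7 inclusion puts luciferase in frame. Cells were seeded at 2000 cells/well, attached for 10-12 hours, then exposed to compounds for 30-36 hours at 37C before ONE-Glo luminescence.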
NPC1 promoter act – qHTS Assay for NPC1 Promoter Activators; Huh7 NPC1 promoter luciferase reporter, 24 h; Potency, µM (titrated, usually from 9.22 µM), for the others: at the top dose activation, actives largely listed as activators; actives 2.4% (n = 320,000); further: % of control where 0% means no effect; nearly all actives have a fitted effect of over 60% in size
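Readout is luciferase luminescence, reflecting NPC1 promoter activation in stably transfected Huh7 cells after 24 h compound exposure at 37 °C in reduced-serum medium with 10% FBS.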
Active calls of the source: *; ? = inconclusive; · = no result given. Compounds with a hit are over-represented: about 7.3% of the library has one in this group of screens. The call rests on the fitted dose curve; in most records, active means well fitted curve in the direction sought with a large enough effect; inconclusive means small, poorly fitted or top-dose-only effect, or another doubt; inactive means no such curve, though single readings can be large; an effect the other way counts as inactive or inconclusive. Potency means the concentration at half of the fitted maximal effect.

SMILES | Luc counter | FLuc modulator | Rab9 prom act | ELG1 genotox | SMN2 splice enh | NPC1 promoter act
CC(C)(C)NC(=O)C1CCN(c2nc3ccccc3nc2C(F)(F)F)CC1 | · | -7% | · | · | · | ·
Fc1ccccc1-c1nc2ccccc2[nH]1 | ? | 9.5µM* | 1.8µM* | ? | · | 3.5µM*
Cc1cc2ncc(-c3cccs3)nc2cc1C | · | 0.34µM* | 4µM* | ? | · | 0.89µM*
NC(=O)c1ccsc1NC(=O)CSc1ccccc1F | -4% | 21µM* | ? | 10µM* | ? | ?
C=CCOc1ccc(/C=C2\SC(=Nc3cccnc3)NC2=O)cc1 | · | 7.6µM* | 1% | 9% | · | -3%
CC(C)NC(=O)c1cc(-c2ccc3c(c2)OCO3)on1 | · | 3.8µM* | 0.63µM* | ? | · | 0.56µM*
Cc1ccc(CNC(=O)c2cn(C)c3ccc(S(=O)(=O)N(C)C4CCCCC4)cc3c2=O)cc1 | · | -11% | · | · | -8% | ·
Cc1ccc(-c2cc(C(=O)N/N=C/c3c[nH]c4ccccc34)[nH]n2)cc1 | 0% | 11µM* | -17% | -1% | -6% | -19%
O=C(c1cccs1)N1CCc2ccccc21 | -15% | 27µM* | ? | ? | 14µM* | ?
CC1(C)OC(=O)C(=CNc2ccccc2)C(=O)O1 | -2% | ? | 0% | 12% | -4% | -3%
COc1ccc(NC(=O)CSc2nc(N)c3cc4c(nc3n2)CCCC4)cc1 | -18% | 1.5µM* | ? | 13% | 22µM* | 19%
CCC/C=C(\CCC)C(NS(=O)(=O)c1ccc(C(F)(F)F)cc1)c1ccc(-c2ccccc2)cc1 (stereo unspecified) | -2% | · | · | · | -5% | ·
O=C(c1ccco1)n1nc(-c2ccccc2)nc1NCc1ccc(Cl)cc1 | · | 0% | · | · | -3% | ·
COc1ccc(-c2nn(-c3ccccc3)cc2/C=N/NC(=O)c2ccc(Br)o2)cc1 | -2% | ? | 1% | -17% | -22% | -4%
Cc1ccccc1C(=O)O/N=C(\c1ccccc1)c1ccccn1 | -3% | 21µM* | 0% | -2% | 20% | 0%
COc1cc(C)ccc1OCCOc1cc(C)ccc1Cl | 0% | 13µM* | -4% | -2% | · | 4%
COC(=O)C1CCN(C(=O)/C=C/c2ccc3c(c2)OCO3)CC1 | · | ? | 1.3µM* | ? | · | 0.79µM*
CN(C)c1ccc(C(CNC(=O)c2ccccc2Cl)N2CCCC2)cc1 (stereo unspecified) | · | 4% | · | · | · | ·
Cc1noc2nc(C(=O)O)nc(N3CCCCC3)c12 | · | -9% | · | · | 0% | ·
CCOC(=O)c1cnc2ccccc2c1Nc1ccc(C(=O)O)cc1 | 2% | ? | 1% | 4% | 11% | -1%
COC(=O)c1sccc1-c1ccc(C(N)=O)o1 | -2% | -3% | -13% | 1% | 6% | 0%
CCOC(=O)C1CCN(C(=O)Cn2ncc3c4ccccc4n(Cc4ccccc4)c3c2=O)CC1 | · | -4% | · | · | 2% | ·
O=C(N/N=C/c1cccs1)c1cc(-c2cccc3ccccc23)n[nH]1 | 4% | 19µM* | 26% | 15% | ? | 1%
CCOC(=O)c1c(NC(=O)/C=C/c2ccc(C)o2)sc(C)c1C | · | -14% | 23% | -1% | · | 25%
Cc1ccc(C(=O)OCC(=O)c2ccc(CC(=O)N3CCOCC3)s2)c(C)c1 | · | 17µM* | -1% | 1% | · | 1%
SMILES | Luc counter | FLuc modulator | Rab9 prom act | ELG1 genotox | SMN2 splice enh | NPC1 promoter act
NC(=O)c1c(NC(=O)c2cnccn2)sc2c1CCCC2 | -2% | 2.7µM* | 2µM* | ? | ? | ?
CCn1c2ccccc2c2cc(NC(=O)c3cccc(OC)c3)ccc21 | 1% | 17µM* | ? | 6% | ? | ?
COc1cc(-c2nnc(SCC(=O)N3CCCc4ccccc43)o2)cc(OC)c1OC | · | -3% | · | · | 13% | ·
O=C(O)c1ccccc1NS(=O)(=O)c1cccc(-n2sc3ccccc3c2=O)c1 | · | 11µM* | 0% | -8% | · | 1%
CCOC(=O)c1[nH]c2ccc(C)cc2c1NC(=O)CN1CCCCC1 | 0% | 1% | 1% | -8% | 5% | 1%
Cc1cc(NS(=O)(=O)c2cn(C)c(C)n2)ccc1Br | · | 7% | · | · | · | ·
Cc1sc(NC(=O)/C=C/c2ccc3c(c2)OCO3)nc1-c1ccccc1 | -1% | 9.5µM* | -24% | 0% | -56% | -21%
Cc1cccc(C(=O)Nc2nc3ccc(S(C)(=O)=O)cc3s2)c1 | · | 2.1µM* | ? | ? | · | 2.2µM*
COc1ccc(NC(=O)c2oc3ccccc3c2NC(=O)c2ccco2)cc1 | 0% | 13µM* | -5% | -9% | -2% | -2%
Oc1ccc(/C=N/Nc2ccc3ccccc3c2)c(O)c1 | -1% | 19µM* | 1% | 19% | 7% | 9%
CC(=O)c1ccc(OCC(=O)Nc2ccc3nc(C)sc3c2)cc1 | 1% | -12% | 2% | 0% | 5% | -9%
COc1ccc(Oc2nc3c(c(=O)n(Cc4ccccc4Cl)c(=O)n3C)n2C)cc1 | · | 0% | · | · | 1% | ·
COc1ccc2c(CNCc3ccco3)c(C(=O)O)n(Cc3cccc(F)c3)c2c1 | · | -16% | · | · | · | ·
COc1ccc(C2C(=O)N(C3CCCCC3)CC(=O)N2CCc2ccc(C)cc2)cc1OC (stereo unspecified) | · | -1% | · | · | · | ·
O=C(NCc1ccco1)c1ccc(-c2ccccc2Cl)o1 | -6% | 17µM* | 30% | 16% | 29% | 2%
Nc1ncnc2c1nc(Sc1ccc(Cl)cc1)n2[C@H]1O[C@@H]2COP(=O)(O)O[C@H]2[C@@H]1O | -1% | · | · | · | 5% | ·
CCCN1C(=O)C2(c3ccccc31)c1c(oc3cc(C)c(C)cc3c1=O)C(=O)N2CCCOC (stereo unspecified) | · | -1% | · | · | -5% | ·
Cc1cc(C)c(S(=O)(=O)Nc2cccc(-c3cn4ccccc4n3)c2)c(C)c1 | · | 9.5µM* | · | · | · | ·
Cc1oc(C(C)(C)C)cc1C(=O)Nc1cccc(/C=C/C(=O)O)c1 | -2% | 12µM* | -19% | 10% | 0% | -3%
O=C(/C=C/Nc1ccc(Oc2ccccc2Cl)cc1)c1ccco1 | -4% | 3.4µM* | 2.2µM* | ? | 16µM* | 3.5µM*
CC(C)c1ccc2oc(-c3cccc(NC(=O)c4ccc5c(c4)OCCO5)c3)nc2c1 | · | 2.1µM* | · | · | -3% | ·

Screens (PubChem)
